# Assay results reported in ChEMBL document CHEMBL2218924, “A broad activity screen in support of a chemogenomic map for kinase signalling research and drug discovery” (Biochem J, 2013).
# Legend:
# [1] = biological target: Tyrosine-protein kinase SYK (Homo sapiens) (UniProt P43405); details: at 10 µM
# [2] = biological target: T1, Mitogen-activated protein kinase kinase kinase 7 (Homo sapiens) (UniProt O43318); details: at 1 µM
# T1 sequence (whole entry): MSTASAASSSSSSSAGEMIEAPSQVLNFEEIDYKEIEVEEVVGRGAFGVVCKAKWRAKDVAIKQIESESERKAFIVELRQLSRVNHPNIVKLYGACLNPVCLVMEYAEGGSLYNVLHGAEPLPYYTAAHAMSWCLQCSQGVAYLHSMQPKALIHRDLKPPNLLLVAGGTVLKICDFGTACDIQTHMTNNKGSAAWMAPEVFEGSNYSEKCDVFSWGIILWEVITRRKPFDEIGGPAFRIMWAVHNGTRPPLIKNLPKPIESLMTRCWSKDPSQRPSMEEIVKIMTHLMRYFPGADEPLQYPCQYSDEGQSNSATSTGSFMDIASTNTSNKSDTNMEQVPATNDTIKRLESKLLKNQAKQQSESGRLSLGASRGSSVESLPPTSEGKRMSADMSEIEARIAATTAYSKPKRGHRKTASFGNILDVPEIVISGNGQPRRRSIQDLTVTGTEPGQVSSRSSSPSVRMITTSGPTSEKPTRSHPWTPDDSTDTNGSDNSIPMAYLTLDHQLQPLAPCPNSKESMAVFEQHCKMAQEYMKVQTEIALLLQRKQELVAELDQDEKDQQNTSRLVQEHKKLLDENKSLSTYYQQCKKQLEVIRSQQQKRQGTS
# [3] = biological target: T1, Mitogen-activated protein kinase kinase kinase 7 (Homo sapiens); details: at 10 µM
# [4] = biological target: T2, Serine/threonine-protein kinase TAO1 (Homo sapiens) (UniProt Q7L7X3); details: at 1 µM
# T2 sequence (whole entry): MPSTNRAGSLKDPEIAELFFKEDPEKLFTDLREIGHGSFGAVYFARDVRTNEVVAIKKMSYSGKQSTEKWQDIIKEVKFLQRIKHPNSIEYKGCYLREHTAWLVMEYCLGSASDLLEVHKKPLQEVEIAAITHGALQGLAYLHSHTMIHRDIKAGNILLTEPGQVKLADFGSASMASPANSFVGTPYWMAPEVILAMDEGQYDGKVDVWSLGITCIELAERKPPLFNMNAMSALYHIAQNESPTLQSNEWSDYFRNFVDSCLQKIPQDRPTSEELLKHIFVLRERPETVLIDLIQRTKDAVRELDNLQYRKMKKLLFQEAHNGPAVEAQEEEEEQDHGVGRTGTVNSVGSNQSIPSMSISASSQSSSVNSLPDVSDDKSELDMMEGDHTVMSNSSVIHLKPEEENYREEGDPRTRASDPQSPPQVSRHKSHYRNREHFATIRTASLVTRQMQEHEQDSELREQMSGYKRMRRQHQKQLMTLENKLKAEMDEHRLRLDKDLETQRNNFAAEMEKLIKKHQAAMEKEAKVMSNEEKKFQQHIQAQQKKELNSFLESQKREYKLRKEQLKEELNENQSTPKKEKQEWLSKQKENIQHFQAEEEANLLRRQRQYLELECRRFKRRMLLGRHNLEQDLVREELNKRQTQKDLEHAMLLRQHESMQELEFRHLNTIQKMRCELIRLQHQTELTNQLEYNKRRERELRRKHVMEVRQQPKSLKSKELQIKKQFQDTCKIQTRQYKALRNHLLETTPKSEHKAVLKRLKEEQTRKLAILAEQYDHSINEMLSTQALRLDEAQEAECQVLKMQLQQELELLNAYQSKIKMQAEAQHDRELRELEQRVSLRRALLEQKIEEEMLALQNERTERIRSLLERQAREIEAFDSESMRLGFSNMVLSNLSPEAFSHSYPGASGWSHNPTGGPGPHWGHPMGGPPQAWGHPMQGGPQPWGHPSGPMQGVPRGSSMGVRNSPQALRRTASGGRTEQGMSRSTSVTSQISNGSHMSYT
# [5] = biological target: T2, Serine/threonine-protein kinase TAO1 (Homo sapiens); details: at 10 µM
# [6] = biological target: T3, Serine/threonine-protein kinase TAO2 (Homo sapiens) (UniProt Q9UL54); details: at 1 µM
# T3 sequence (whole entry): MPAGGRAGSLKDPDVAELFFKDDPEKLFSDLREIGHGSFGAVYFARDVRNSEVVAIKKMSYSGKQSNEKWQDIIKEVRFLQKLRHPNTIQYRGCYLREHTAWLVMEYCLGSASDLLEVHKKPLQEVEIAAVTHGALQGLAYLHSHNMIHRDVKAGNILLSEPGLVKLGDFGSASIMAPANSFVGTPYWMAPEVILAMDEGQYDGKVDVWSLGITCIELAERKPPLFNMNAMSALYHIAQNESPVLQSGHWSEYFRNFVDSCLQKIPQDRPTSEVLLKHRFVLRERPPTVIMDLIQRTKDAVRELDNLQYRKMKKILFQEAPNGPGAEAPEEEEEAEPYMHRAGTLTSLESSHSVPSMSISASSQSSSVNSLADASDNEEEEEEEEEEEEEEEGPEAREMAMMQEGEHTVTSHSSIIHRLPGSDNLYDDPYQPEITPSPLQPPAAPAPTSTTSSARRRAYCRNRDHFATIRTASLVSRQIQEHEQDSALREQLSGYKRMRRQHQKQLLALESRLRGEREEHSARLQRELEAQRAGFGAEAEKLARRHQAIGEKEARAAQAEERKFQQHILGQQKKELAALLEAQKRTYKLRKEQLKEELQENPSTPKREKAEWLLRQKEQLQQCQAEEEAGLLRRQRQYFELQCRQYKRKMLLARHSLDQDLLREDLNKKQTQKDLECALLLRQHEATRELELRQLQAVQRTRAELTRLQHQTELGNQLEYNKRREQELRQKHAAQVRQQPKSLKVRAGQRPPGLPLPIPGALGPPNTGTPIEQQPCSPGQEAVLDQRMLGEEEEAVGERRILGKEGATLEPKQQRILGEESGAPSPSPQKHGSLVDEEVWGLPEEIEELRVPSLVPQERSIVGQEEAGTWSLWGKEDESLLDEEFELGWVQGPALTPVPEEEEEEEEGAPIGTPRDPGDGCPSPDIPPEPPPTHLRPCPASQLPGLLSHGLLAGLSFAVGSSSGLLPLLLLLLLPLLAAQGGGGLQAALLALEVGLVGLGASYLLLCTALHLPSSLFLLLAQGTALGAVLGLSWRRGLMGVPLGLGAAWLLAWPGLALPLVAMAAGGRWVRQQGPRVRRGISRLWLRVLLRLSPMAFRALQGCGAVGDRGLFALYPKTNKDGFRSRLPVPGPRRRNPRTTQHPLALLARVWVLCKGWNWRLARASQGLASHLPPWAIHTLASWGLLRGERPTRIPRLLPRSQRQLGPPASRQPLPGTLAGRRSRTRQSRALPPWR
# [7] = biological target: T3, Serine/threonine-protein kinase TAO2 (Homo sapiens); details: at 10 µM
# [8] = biological target: T4, Serine/threonine-protein kinase TAO3 (Homo sapiens) (UniProt Q9H2K8); details: at 1 µM
# T4 sequence (whole entry): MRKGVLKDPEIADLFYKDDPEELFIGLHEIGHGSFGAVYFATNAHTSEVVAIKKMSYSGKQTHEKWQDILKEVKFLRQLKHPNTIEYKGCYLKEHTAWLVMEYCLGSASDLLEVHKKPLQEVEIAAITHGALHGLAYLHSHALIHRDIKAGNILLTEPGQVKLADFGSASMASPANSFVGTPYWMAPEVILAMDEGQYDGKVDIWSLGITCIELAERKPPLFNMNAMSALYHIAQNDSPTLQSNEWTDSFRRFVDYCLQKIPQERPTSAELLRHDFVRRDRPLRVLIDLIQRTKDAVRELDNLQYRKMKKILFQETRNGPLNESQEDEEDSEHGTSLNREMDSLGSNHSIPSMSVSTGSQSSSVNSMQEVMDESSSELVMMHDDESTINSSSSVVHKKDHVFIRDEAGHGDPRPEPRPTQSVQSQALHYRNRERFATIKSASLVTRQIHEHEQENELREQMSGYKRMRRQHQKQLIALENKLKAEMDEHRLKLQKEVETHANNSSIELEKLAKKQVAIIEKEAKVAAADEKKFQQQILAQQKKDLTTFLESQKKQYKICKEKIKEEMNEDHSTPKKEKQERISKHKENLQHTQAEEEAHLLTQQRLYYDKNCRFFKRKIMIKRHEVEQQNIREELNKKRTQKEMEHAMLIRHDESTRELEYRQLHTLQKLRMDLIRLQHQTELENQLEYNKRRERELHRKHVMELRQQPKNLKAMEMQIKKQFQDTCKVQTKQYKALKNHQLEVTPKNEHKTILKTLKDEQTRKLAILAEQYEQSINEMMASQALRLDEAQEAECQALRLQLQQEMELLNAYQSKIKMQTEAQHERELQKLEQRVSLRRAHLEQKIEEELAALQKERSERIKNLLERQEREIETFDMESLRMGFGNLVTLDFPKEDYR
# [9] = biological target: T4, Serine/threonine-protein kinase TAO3 (Homo sapiens); details: at 10 µM
# [10] = biological target: T5, Serine/threonine-protein kinase TBK1 (Homo sapiens) (UniProt Q9UHD2); details: at 1 µM
# T5 sequence (whole entry): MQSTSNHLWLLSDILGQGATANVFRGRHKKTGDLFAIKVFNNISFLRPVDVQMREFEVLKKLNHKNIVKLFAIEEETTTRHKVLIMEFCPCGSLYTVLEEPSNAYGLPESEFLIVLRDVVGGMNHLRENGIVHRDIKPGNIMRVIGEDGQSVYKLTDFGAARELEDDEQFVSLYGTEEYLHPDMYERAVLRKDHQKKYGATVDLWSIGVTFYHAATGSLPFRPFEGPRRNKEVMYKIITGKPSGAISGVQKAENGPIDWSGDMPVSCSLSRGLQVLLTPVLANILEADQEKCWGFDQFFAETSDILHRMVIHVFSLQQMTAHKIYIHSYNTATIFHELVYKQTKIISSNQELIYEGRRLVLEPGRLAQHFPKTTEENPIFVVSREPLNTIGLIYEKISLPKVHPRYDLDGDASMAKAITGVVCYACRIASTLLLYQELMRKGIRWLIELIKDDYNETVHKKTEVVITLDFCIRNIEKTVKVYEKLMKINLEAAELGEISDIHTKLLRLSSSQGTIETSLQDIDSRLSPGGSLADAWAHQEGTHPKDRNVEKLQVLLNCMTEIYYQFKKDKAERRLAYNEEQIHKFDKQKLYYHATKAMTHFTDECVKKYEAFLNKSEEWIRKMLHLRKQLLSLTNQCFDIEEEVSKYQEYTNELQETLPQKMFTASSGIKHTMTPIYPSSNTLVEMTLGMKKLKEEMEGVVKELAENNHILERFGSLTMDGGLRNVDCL
structure (smiles),measurement,setting,value
O=C(O)c1ccc2c3c1cccc3c(=O)n1c3ccccc3nc21,residual activity,[1],105%
same,residual activity,[2],89%
same,residual activity,[3],41%
same,residual activity,[4],90%
same,residual activity,[5],56%
same,residual activity,[6],110%
same,residual activity,[7],91%
same,residual activity,[8],91%
same,residual activity,[9],65%
same,residual activity,[10],19%
